CYP2C9 activ – CYP2C9 (human) activation; 1.4% of 96,000 active; activation factor at 5 µM; AID 1024; recombinant CYP2C9, luciferin-H conversion, luminescence; stronger effect = higher value; factor 1 = untreated enzyme, 0 = blocked;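 active means activation factor of 2 or more for CYP2C9 at a 5 µM dose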;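 further: 0 = sulfaphenazole-blocked wells and 1 = vehicle-only wells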
Target sequence (P11712 whole entry, looked up): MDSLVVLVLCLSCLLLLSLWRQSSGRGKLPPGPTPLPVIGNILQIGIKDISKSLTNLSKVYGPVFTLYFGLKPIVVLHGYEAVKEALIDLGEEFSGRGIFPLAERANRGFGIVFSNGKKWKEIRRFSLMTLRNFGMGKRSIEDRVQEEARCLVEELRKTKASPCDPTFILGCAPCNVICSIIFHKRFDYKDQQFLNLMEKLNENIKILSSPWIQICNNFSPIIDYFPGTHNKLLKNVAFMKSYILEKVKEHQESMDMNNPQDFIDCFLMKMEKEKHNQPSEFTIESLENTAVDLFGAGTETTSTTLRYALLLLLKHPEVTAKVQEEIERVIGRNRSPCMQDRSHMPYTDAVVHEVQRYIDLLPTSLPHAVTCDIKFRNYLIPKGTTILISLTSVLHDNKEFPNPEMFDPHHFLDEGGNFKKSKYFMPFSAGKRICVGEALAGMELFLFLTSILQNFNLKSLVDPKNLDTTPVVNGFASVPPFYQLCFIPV
PostGolgi yeast – growth inhibition of a yeast mutant, post-Golgi transport screen | post-Golgi transport phenotypic cell assay | inhibition, % at 10 µM | 0.9% of 98,000 active | AID 739;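 further: yeast cells grown in 1536-well plates; yeast grown about 18 h at 30C before absorbance read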
PostGolgi ctrl – inhibits growth of the yeast control strain; efflux-deficient yeast background strain, growth absorbance A615, 16 h; 5% of 98,000 active; inhibition, % at 10 µM
CYP2C19 act – increases human CYP2C19 enzyme activity; P33261; recombinant CYP2C19, luciferin-H EGE luminescence; stronger effect = higher value; 0 = fully inhibited enzyme, 1 = untreated enzyme; activation factor at 5 µM; 96,000 tested, under 10 active;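 active means activation factor of at least 2 at 5 µM in the primary screen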;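 further: 0 = wells with 2.5 mM tranylcypromine and 1 = vehicle-only wells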
CYP2C19 inhib – blocks human cytochrome P450 2C19 | CYP2C19 Supersomes, luciferin-H EGE luminescence, 30 min | P33261 | inhibition, % at 5 µM | 21% of 96,000 active;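 active means CYP2C19 inhibition above a set limit at 5 µM in the primary screen, cut at about 50% in these data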;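 further: plate controls were negative control wells for no effect and 2.5 mM tranylcypromine positive control for full effect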
CYP2C9 inh – inhibitors of human CYP2C9 | 20% of 96,000 active | inhibition, % at 5 µM | AID 777 | P11712 | CYP2C9 Supersomes, luciferin-H conversion, luminescence;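 active means blocking of liver enzyme CYP2C9 beyond about 50% at 5 µM, limit read from the data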
* hit, by the source's call. This is a sample that favours compounds with a hit; in the whole collection about 32% have one here. Unless noted, no stated cut-off is given here; in the data, active means inhibition above about 30%; inactive means the rest.

How did FC(F)(F)C1=NC(C(F)(F)F)=NP(N2CCOCC2)(N2CCOCC2)=N1 do in these assays?
CYP2C9 activ: 1.1; PostGolgi yeast: -1; PostGolgi ctrl: 1; CYP2C19 act: 1; CYP2C19 inhib: 2; CYP2C9 inh: -13

Results for CCN1CCN(Cc2cc(OC)c(OC)cc2[N+](=O)[O-])CC1 ?
CYP2C9 activ: 1.1; PostGolgi yeast: 1; PostGolgi ctrl: 3; CYP2C19 act: 1.1; CYP2C19 inhib: -14; CYP2C9 inh: -10

What do the screens show for `O=C(Nc1ccccc1)Oc1ccccc1`?
CYP2C9 activ: 0.9; PostGolgi yeast: -4; PostGolgi ctrl: -7; CYP2C19 act: 0.7; CYP2C19 inhib: 31; CYP2C9 inh: 12

How did Cn1c2ccccc2c2c(C(=O)N3CCC4(CC3)OCCO4)cn(C3CCCC3)c(=O)c21 do in these assays?
CYP2C9 activ: 0.3; PostGolgi yeast: 33*; PostGolgi ctrl: 4; CYP2C19 act: 0.7; CYP2C19 inhib: 28; CYP2C9 inh: 72*

How did CC1=CC(=C2C(=O)NC(=S)NC2=O)C=C(C(F)(F)F)N1C do in these assays?
CYP2C9 activ: 1; PostGolgi yeast: 40*; PostGolgi ctrl: 11; CYP2C19 act: 1.1; CYP2C19 inhib: -5; CYP2C9 inh: 0

Results for Oc1ccc(/C=N/NP(=S)(c2ccccc2)c2ccccc2)cc1 ?
CYP2C9 activ: 0.1; PostGolgi yeast: -19; PostGolgi ctrl: 2; CYP2C19 act: 0.2; CYP2C19 inhib: 79*; CYP2C9 inh: 86*

Results for CN(C)CP(=O)(Nc1ccccc1)N(C)C (stereo not drawn) ?
CYP2C9 activ: 1.2; PostGolgi yeast: 1; PostGolgi ctrl: -1; CYP2C19 act: 1.1; CYP2C19 inhib: -6; CYP2C9 inh: -22

Results for O=C1C2CCCN2C(c2ccccc2)N1c1ccccn1 (stereo not drawn) ?
CYP2C9 activ: 0.9; PostGolgi yeast: -5; PostGolgi ctrl: 5; CYP2C19 act: 1; CYP2C19 inhib: -2; CYP2C9 inh: 8

How did C=CCn1c(O)c(C(CC)=NC2CC2)c(=O)[nH]c1=O do in these assays?
CYP2C9 activ: 0.9; PostGolgi yeast: -12; PostGolgi ctrl: 8; CYP2C19 act: 0.9; CYP2C19 inhib: 10; CYP2C9 inh: 6

How did Cn1c(C(=O)O)c(CC(=O)N2CCN(Cc3ccccc3)CC2)c2ccccc21 do in these assays?
CYP2C9 activ: 1.1; PostGolgi yeast: 2; PostGolgi ctrl: 3; CYP2C19 act: 1.1; CYP2C19 inhib: -7; CYP2C9 inh: -8

What do the screens show for `O=C(c1ccccc1F)c1cn(CC(=O)N2CCCCC2)c2ccccc12`?
CYP2C9 activ: 0.7; PostGolgi yeast: 4; PostGolgi ctrl: 22; CYP2C19 act: 0.2; CYP2C19 inhib: 80*; CYP2C9 inh: 30

Results for O=C1C2CCCN2C(c2ccncc2)N1c1ccc(Cl)c(Cl)c1 (stereo not drawn) ?
CYP2C9 activ: 0.1; PostGolgi yeast: 5; PostGolgi ctrl: 5; CYP2C19 act: 0.3; CYP2C19 inhib: 68*; CYP2C9 inh: 88*

How did CC1(C)CC2(CCO1)NCCN1C(=O)CSC12 (stereo not drawn) do in these assays?
CYP2C9 activ: 1.1; PostGolgi yeast: 4; PostGolgi ctrl: 3; CYP2C19 act: 0.9; CYP2C19 inhib: 6; CYP2C9 inh: -5

What do the screens show for `Fc1ccc(CCNCc2cccc(Cl)c2)cc1`?
CYP2C9 activ: 0.9; PostGolgi yeast: -2; PostGolgi ctrl: 3; CYP2C19 act: 0.1; CYP2C19 inhib: 92*; CYP2C9 inh: 7

Results for CCOCCN1CCC(OC(C)=O)C(C)C1 (stereo not drawn) ?
CYP2C9 activ: 1.1; PostGolgi yeast: -2; PostGolgi ctrl: 3; CYP2C19 act: 1; CYP2C19 inhib: -5; CYP2C9 inh: -6

How did O=c1c2ccccc2[nH]c(=S)n1-c1ccc2c(c1)OCO2 do in these assays?
CYP2C9 activ: 0.2; PostGolgi yeast: 1; PostGolgi ctrl: 7; CYP2C19 act: 0; CYP2C19 inhib: 97*; CYP2C9 inh: 83*

Results for CC1(C)CSC(Nc2ccc(F)c(Cl)c2)=N1 ?
CYP2C9 activ: 0.8; PostGolgi yeast: -2; PostGolgi ctrl: -7; CYP2C19 act: 0.6; CYP2C19 inhib: 42; CYP2C9 inh: 20

Results for COc1cc(/C=N/NP(=S)(c2ccccc2)c2ccccc2)ccc1O ?
CYP2C9 activ: 0.2; PostGolgi yeast: -2; PostGolgi ctrl: 19; CYP2C19 act: 0.6; CYP2C19 inhib: 42; CYP2C9 inh: 82*

High-throughput results: PubChem, several laboratories
